In PubChem BioAssay (Tox21):
Where “and” joins values, the source holds several entries; their conditions need not be identical. Equal entries are not always repeated. Inconclusive results are not listed. Calls of active or inactive are those of the source. Unless noted, calls follow the shape of the dose curve; as a rule, active = well fitted curve in the direction sought with a large enough effect in the repeat runs; inconclusive = weak or mixed curves; inactive = no such curve, though single readings can be large; an effect the other way counts as inactive or inconclusive.

Legend:
[1] = target: Thyrotropin receptor (Homo sapiens) (UniProt P16473); assay: qHTS assay to identify small molecule agonists of the thyroid stimulating hormone receptor (TSHR) signaling pathway (AID 1224843; calls by dose curve; also: nearly all actives have a fitted effect of over 45% in size)
Procedure, shortened: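 HEK293/TSHR, 800 cells/well; cpd 30 min RT; add cAMP-d2 + anti-cAMP-cryptate, 1 h RT; fluorescence read on plate reader. 15-pt titration, n=3.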

[2] = qHTS assay to identify small molecule agonists of the hypoxia (HIF-1) signaling pathway - cell viability counter screen (AID 1224844; calls by dose curve; also: nearly all actives have a fitted effect of over 50% in size)
Procedure, shortened: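 In this counter screen, HRE-bla ME-180 cell viability after 17 hrs of compound exposure at 37C was read by CellTiter-Glo luminescence, multiplexed with the beta-lactamase reporter measurement.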

[3] = qHTS assay to identify small molecule agonists of H2AX (AID 1224845; active = well fitted activation curve with a large enough effect in the signal ratio in the repeat runs, not every such curve was filed as active; the % refers to the signal ratio)
Procedure, shortened: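 Wild-type CHO-K1 cells, plated overnight, exposed 3hr at 37C to 15 concentrations (0.76% DMSO final). Lysed, then HTRF anti-pH2AX (S139) cryptate and anti-H2AX-d2 antibodies, 24 hr room temperature; 665/620 nm emission read.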

[4] = qHTS assay to identify small molecule agonists of the hypoxia (HIF-1) signaling pathway (AID 1224846; active = well fitted activation curve with a large enough effect in the signal ratio in the repeat runs, not every such curve was filed as active; the % refers to the signal ratio)
Procedure, shortened: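 ME-180 HRE-bla reporter cells; compounds in DMSO, 17 h at 37C; read-out beta-lactamase via CCF4-AM FRET.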

[5] = qHTS assay to identify small molecule agonists of H2AX - cell viability counter screen (AID 1224847; calls by dose curve; also: top concentration of the series differs between compounds; nearly all actives have a fitted effect of over 30% in size)
Procedure, shortened: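 Cytotoxicity counter screen in wild-type CHO-K1 cells: a 3 hr compound treatment at 37C across 15 concentrations, followed by CellTiter-Glo luminescence to gauge viable cells.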

[6] = qHTS assay to identify small molecule antagonists of the estrogen related receptor (ERR) signaling pathway from Tox21 library (AID 1224848); also: nearly all actives have a fitted effect of over 50% in size
Procedure, shortened: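 Compounds dissolved in DMSO are pin-transferred onto ERR reporter cells (2,000 per well) that have settled for 6 h at 37 C. Plates then incubate 18 h at 37 C before ONE-Glo luciferase reagent and a luminescence read 30 min later.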

[7] = qHTS assay to identify small molecule agonists of the estrogen related receptor (ERR) signaling pathway from Tox21 library (AID 1224849; calls by dose curve; also: nearly all actives have a fitted effect of over 15% in size); details: ERR reporter cell line, ONE-Glo luciferase, 18 h; at 92.4 µM (top of the series) unless noted
Procedure, shortened: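 Luciferase activity in ERR pathway reporter cells served as the agonist readout; exposure lasted 18 h at 37 C, with ONE-Glo detection after 30 min at room temperature.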

[8] = qHTS RealTime-Glo MT Cell Viability Assay in HepG2 cells - 24 hour (AID 1224867); also: nearly all actives have a fitted effect of over 50% in size
Procedure, shortened: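 Cells + NanoLuc/prosubstrate dispensed (600 cells/well) → 5 h at 37 C/5% CO2 → compounds in DMSO transferred → 40 h incubation at 37 C, luminescence read at 0, 8, 16, 24, 32, 40 h.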

[9] = qHTS RealTime-Glo MT Cell Viability Assay in HEK293 cells - 32 hour (AID 1224868); also: top concentration of the series differs between compounds; nearly all actives have a fitted effect of over 50% in size
Procedure, shortened: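 Tox21 10K qHTS, HEK293, 600 cells/well, RealTime-Glo reagent co-dispensed with cells; 5 h preincubation, compound by pintool, 37 C, luminescence at 0–40 h.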

[10] = A CellTox Green Cytotoxicity Assay to monitor cytotoxicity in HEK293 cells - 0 hour (AID 1224869); also: nearly all actives have a fitted effect of over 50% in size
Procedure, shortened: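 Real-time, in one plate: 600 HEK293 cells/well with dead-cell DNA dye, pinned compound after 5 h, 37 C incubation over 40 h; viable cells give no appreciable fluorescence.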
% is scaled to controls: 0 for no effect and ±100 for the full control effect.

Chain of Thyrotropin receptor (Homo sapiens) (P16473 whole entry, looked up): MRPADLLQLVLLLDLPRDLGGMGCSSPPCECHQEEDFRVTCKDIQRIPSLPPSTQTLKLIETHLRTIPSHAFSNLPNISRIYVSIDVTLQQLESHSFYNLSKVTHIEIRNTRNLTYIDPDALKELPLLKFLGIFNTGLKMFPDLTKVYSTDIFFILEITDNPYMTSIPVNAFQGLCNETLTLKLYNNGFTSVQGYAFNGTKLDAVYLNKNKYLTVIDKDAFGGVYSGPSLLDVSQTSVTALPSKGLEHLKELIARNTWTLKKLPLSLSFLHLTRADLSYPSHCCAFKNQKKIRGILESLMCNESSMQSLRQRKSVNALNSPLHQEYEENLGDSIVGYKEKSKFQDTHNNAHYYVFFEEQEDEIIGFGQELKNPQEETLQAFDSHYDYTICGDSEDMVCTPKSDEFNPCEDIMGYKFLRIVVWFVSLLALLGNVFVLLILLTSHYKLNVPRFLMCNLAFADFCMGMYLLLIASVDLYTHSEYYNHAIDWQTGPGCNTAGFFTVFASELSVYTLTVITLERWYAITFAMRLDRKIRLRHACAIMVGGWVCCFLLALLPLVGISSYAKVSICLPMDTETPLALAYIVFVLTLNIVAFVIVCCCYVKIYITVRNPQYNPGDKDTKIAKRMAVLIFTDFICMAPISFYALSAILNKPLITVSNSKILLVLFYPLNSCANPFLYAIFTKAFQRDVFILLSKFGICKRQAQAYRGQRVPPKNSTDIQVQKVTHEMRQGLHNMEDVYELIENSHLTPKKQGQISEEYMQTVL

Cc1cnc(NS(=O)(=O)c2ccc(N)cc2)nc1
inactive: Potency [1] | Potency [2] | outcome [3] | outcome [4] | Potency [5] | Potency [6] | activity change, positive = activation [7] 2.51% [at 42.5 µM] | Potency [8] | Potency [9] | Potency [10]

CC1=CC(C)C(C=O)CC1 (stereo not given)
inactive: Potency [1] | Potency [2] | outcome [3] | outcome [4] | Potency [5] | Potency [6] | activity change, positive = activation [7] 0.053% | Potency [8] | Potency [9] | Potency [10]

CC(C)NCCCC1(C(N)=O)c2ccccc2-c2ccccc21
inactive: Potency [1] | Potency [2] | outcome [3] | outcome [4] | Potency [5] | Potency [6] | activity change, positive = activation [7] 9.55% [at 42.5 µM] | Potency [8] | Potency [9] | Potency [10]

CN(C)CCCNCCCN(C)C
inactive: Potency [1] | Potency [2] | outcome [3] | outcome [4] | Potency [5] | Potency [6] | activity change, positive = activation [7] -4.23% | Potency [8] | Potency [9] | Potency [10]

CC/C=C\CCOC(C)=O
inactive: Potency [1] | Potency [2] | outcome [3] | outcome [4] | Potency [5] | Potency [6] | activity change, positive = activation [7] 8.11% | Potency [8] | Potency [9] | Potency [10]

CC(=O)c1ccccc1O
inactive: Potency [1] | Potency [2] | outcome [3] | outcome [4] | Potency [5] | Potency [6] | activity change, positive = activation [7] 0.43% | Potency [8] | Potency [9] | Potency [10]

C[N+](C)(C)CC(O)CC(=O)[O-] (stereo not given)
inactive: Potency [1] | Potency [2] | outcome [3] | outcome [4] | Potency [5] | Potency [6] | activity change, positive = activation [7] 3.63% [at 42.5 µM] | Potency [8] | Potency [9] | Potency [10]

CN1CCCC1
inactive: Potency [1] | Potency [2] | outcome [3] | outcome [4] | Potency [5] | Potency [6] | activity change, positive = activation [7] 4.55% | Potency [8] | Potency [9] | Potency [10]

CC(=O)Nc1ccc(S(N)(=O)=O)cc1
inactive: Potency [1] | Potency [2] | outcome [3] | outcome [4] | Potency [5] | Potency [6] | activity change, positive = activation [7] 4.26% | Potency [8] | Potency [9] | Potency [10]

CCOC(=O)C(=O)OCC
inactive: Potency [1] | Potency [2] | outcome [3] | outcome [4] | Potency [5] | Potency [6] | activity change, positive = activation [7] 4.42% | Potency [8] | Potency [9] | Potency [10]

COC(=O)CCSCCC(=O)OC
inactive: Potency [1] | Potency [2] | outcome [3] | outcome [4] | Potency [5] | Potency [6] | activity change, positive = activation [7] 1.8% | Potency [8] | Potency [9] | Potency [10]

CCCC(=O)O[C@]1(C(=O)CO)CC[C@H]2[C@@H]3CCC4=CC(=O)CC[C@]4(C)[C@H]3[C@@H](O)C[C@@]21C
inactive: Potency [1] | Potency [2] | outcome [3] | outcome [4] | Potency [5] | Potency [6] | activity change, positive = activation [7] -12.3% [at 42.5 µM] | Potency [8] | Potency [9] | Potency [10]

CCCCCSCCCCC
inactive: Potency [1] | Potency [2] | outcome [3] | outcome [4] | Potency [5] | Potency [6] | activity change, positive = activation [7] 6.38% | Potency [8] | Potency [9] | Potency [10]

CS(=O)(=O)O
inactive: Potency [1] | Potency [2] | outcome [3] | outcome [4] | Potency [5] | Potency [6] | activity change, positive = activation [7] 3.34% | Potency [8] | Potency [9] | Potency [10]

C=C(C)C(=O)OCCCCCCCC(C)C
inactive: Potency [1] | Potency [2] | outcome [3] | outcome [4] | Potency [5] | Potency [6] | activity change, positive = activation [7] 2.01% | Potency [8] | Potency [9] | Potency [10]

CC(=O)OC/C=C(\C)CC/C=C(\C)CCC=C(C)C
inactive: Potency [1] | Potency [2] | outcome [3] | outcome [4] | Potency [5] | Potency [6] | activity change, positive = activation [7] 1.18% and 2.19% | Potency [8] | Potency [9] | Potency [10]

C=C[Si](OC(=C)C)(OC(=C)C)OC(=C)C
inactive: Potency [1] | Potency [2] | outcome [3] | outcome [4] | Potency [5] | Potency [6] | activity change, positive = activation [7] -0.275% | Potency [8] | Potency [9] | Potency [10]

Cc1sccc1Br
inactive: Potency [1] | Potency [2] | outcome [3] | outcome [4] | Potency [5] | Potency [6] | activity change, positive = activation [7] -1.02% [at 42.5 µM] | Potency [8] | Potency [9] | Potency [10]

CO[C@]12C[C@@H](COC(=O)c3cncc(Br)c3)CN(C)[C@@H]1Cc1cn(C)c3cccc2c13
inactive: Potency [1] | Potency [2] | outcome [3] | outcome [4] | Potency [5] | Potency [6] | activity change, positive = activation [7] 6.2% [at 42.5 µM] | Potency [8] | Potency [9] | Potency [10]

CC(C)=CCCC(C)CC(=O)O (stereo not given)
inactive: Potency [1] | Potency [2] | outcome [3] | outcome [4] | Potency [5] | Potency [6] | activity change, positive = activation [7] 3.83% | Potency [8] | Potency [9] | Potency [10]
